From PubChem BioAssay AID371 (SRMLSC, 2006) come the findings set out here.

Out of some 3,300 compounds screened, about 280 (8.5%) were called active. Only a selection was taken, and actives are over-represented in it overall. Values without a mark were called inactive.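 How the source made its calls: active means mean growth inhibition over the two runs of 50% or more; inactive means mean growth inhibition under 50%.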

The experiment in a line: A549 NSCLC cell proliferation inhibitors – ATP luminescence, human non-small cell lung line, primary screen (AID 371).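 Further: compound exposure lasted 72 h before the ATP read; 0% = untreated cell signal and 100% = no luminescence left.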 The conditions noted are these: at 10 µM, hits give high values.
Regarding `CCCCNC(=O)C(C#N)c1nc2ccccc2nc1N1CCN(Cc2ccc3c(c2)OCO3)CC1` (stereo not drawn), the growth inhibition was 11.1%.
Regarding `CCCCc1nc2n[nH]c(N)c2c2c1CCCC2`, the growth inhibition is 12.1%.
With `Cc1cc(NCCNC2=CC(=O)CCC2)nc2ccccc12` the figure was 3.87%; with `CCCCOc1ccc(C(=O)NCC(=O)NCC(=O)OCC)cc1`, 40.7%.
In the case of `COCc1n[nH]c(=S)n1-c1cccc2ccccc12`, the growth inhibition was 4.29%.
Consider `CCOC(=O)N1CCN(c2ncnc3c2[nH]c2ccc(OC)cc23)CC1`, for which the growth inhibition is 28.5%.
As for `COc1ccccc1C1C(C#N)=C(N)Oc2cc(C)n(Cc3ccccn3)c(=O)c21` (stereo not drawn), the growth inhibition was -10.3%.
With `CC(C)Oc1ccc(Cc2c(O)nc(NCCCN(C)C)[nH]c2=O)cc1`, the growth inhibition is -4.15%.
For `COC(=O)CSC1=C(C#N)C(=O)NC2(CCCCC2)S1` the value was 7.6%.
With `Cc1nc2oc(C(=O)c3ccc(Br)cc3)c(N)c2c2c1COC(C)(C)C2` the figure was 24.5%; with `Cc1nnc2n(-c3ccccc3)c(=O)c3c4c(sc3n12)COC(C)(C)C4`, -0.59%.
Consider `OC(CCN1CCCC1)(c1ccccc1)C1CCCCC1` (stereo not drawn), for which the growth inhibition was 7.22%.
Regarding `CN1CCN(Cc2c(O)ccc3c(-c4ccccc4)cc(=O)oc23)CC1`, the growth inhibition was 8.11%.
For `CCOc1ccc(-n2c3nc4ccccc4nc3c3c(=O)n(Cc4ccco4)cnc32)cc1` the value was 14.6%; for `COC(=O)c1ccc(C2/C(=C(\O)c3ccc4c(c3)OCCO4)C(=O)C(=O)N2CCCN(C)C)cc1` (stereo not drawn), 3.46%.
With `CCOC(=O)CSc1nc(N2CCOCC2)c2c(c1C#N)CC(C)(C)N(C)C2` the figure was 13.9%; with `CNCCCC1c2ccccc2C=Cc2ccccc21`, 60% (active).
For `NC(=O)C1CCN(CCC(=O)Nc2ccc(Br)cc2)CC1`, the growth inhibition was 7.48%.
On to `CCC(=O)Oc1ccc(/C(CC)=C(\CC)c2ccc(OC(=O)CC)cc2)cc1`, for which the growth inhibition is 71.7% (active).
`c1ccc(-c2nn3c(C4CCCCC4)nnc3s2)cc1`: the growth inhibition is 5.6%.
`CN(C)CCCOC(=O)c1ccc(Cl)cc1Cl`: the growth inhibition is 5.84%.
With `CC(=O)N(Cc1ccccc1)c1ccc(C(=O)O)cc1` the figure was -0.07%.
With `CCSc1nnc(NC(=O)C(CC)(C(F)(F)F)C(F)(F)F)s1` the figure was 66% (active).
With `CCOC(=O)C(OC(=O)c1sc(=S)n(C)c1C)C(C)=O` (stereo not drawn) the figure was -4.85%; with `Fc1ccc2[nH]c3c(N4CCN(Cc5ccc6c(c5)OCO6)CC4)ncnc3c2c1`, 83.3% (active); with `CN1CCN(C(=O)CSc2nc(-c3cccs3)ccc2C#N)CC1`, 3.23%.
For `Fc1ccc2[nH]c3c(N4CCN(C5CCCCC5)CC4)ncnc3c2c1`, the growth inhibition is 86% (active).
For `CCOC(=O)c1ccc(N=CC2=C(O)CC(c3ccco3)CC2=O)cc1` (stereo not drawn), the growth inhibition is 8.87%.
`O=C1C2ON(c3ccccc3)C(c3cccnc3)C2C(=O)N1c1ccccc1` (stereo not drawn): the growth inhibition is -1.13%.
Take `O=C(c1ccc(F)cc1)C1CCN(CCn2c(=O)[nH]c3ccccc3c2=O)CC1`: the growth inhibition was 8.97%.
For `COc1ccccc1-c1nnc2n1N=C(c1ccc(O)c(O)c1)CS2`, the growth inhibition is 74.4% (active).
For `COc1ccccc1C(=O)Nc1cc(Cl)ccc1O`, the growth inhibition is -0.89%.
For the compound `CO[C@H]1C[C@@H]2CC[C@@H](C)[C@@](O)(O2)C(=O)C(=O)N2CCCC[C@H]2C(=O)O[C@H]([C@H](C)C[C@@H]2CC[C@@H](O)[C@H](OC)C2)CC(=O)[C@H](C)C=C(C)[C@@H](O)[C@@H](OC)C(=O)[C@H](C)C[C@H](C)C=CC=CC=C1C`, the growth inhibition was 65.2% (active).
For the compound `CCCCc1nc(NCCN2CCOCC2)c(C#N)c2c1COC(C)(C)C2`, the growth inhibition is 1.05%.
Consider `Cc1nc(SCC(=O)Nc2ccc3c(c2)OCO3)c(C#N)c2c1CCCC2`, for which the growth inhibition was 18.5%.
With `COc1ccc(NC(=O)Nc2cccc(C(=O)N3CCOCC3)c2)cc1OC` the figure was 1.01%; with `C/C=C(/C(=C/C)c1ccc(O)cc1)c1ccc(O)cc1`, 50.9% (active); with `COc1ccc([C@@H]2Sc3ccccc3N(CCN(C)C)C(=O)[C@@H]2OC(C)=O)cc1`, 15.1%.
With `Cc1cc(O)c(C(C)C)cc1N=C1CSC(=O)N1`, the growth inhibition was 7.06%.
Take `COc1ccc(C2=CC(c3cccc(OC)c3)n3nnnc3N2)cc1` (stereo not drawn): the growth inhibition is 27.1%.
As to `COCCCn1c2nc3ccccc3nc2c2c(=O)n(CC3CCCO3)cnc21` (stereo not drawn), the growth inhibition is 3.37%.
With `COc1cc(-c2nn3c(-c4cccnc4)nnc3s2)cc(OC)c1OC` the figure was 14%; with `COc1cc([C@@H]2c3cc4c(cc3[C@H](O)[C@H]3COC(=O)[C@H]23)OCO4)cc(OC)c1OC`, 66.9% (active).
With `CCN(CC)CCN1C(=O)c2ccccc2NC1c1cc(OC)c(OC)c(OC)c1` (stereo not drawn), the growth inhibition was 0.59%.
`N#CC1=C(SCC(=O)c2ccc(Br)cc2)NC2=C(C(=O)CCC2)C1c1ccco1` (stereo not drawn): the growth inhibition is 77.8% (active).
With `Cc1nccn1-c1cc(C(C)C)c(C#N)c2nc3ccccc3n12`, the growth inhibition is 2.71%.
For `CCN(CC)c1ccc(-c2nn3c(-c4cccnc4)nnc3s2)cc1` the value was 80.9% (active); for `O=C(OCCN1CCOCC1)c1ccc2c(c1)OCCO2`, -1.1%.
For `N#Cc1c(SCC(N)=O)nsc1SCc1ccc(Cl)cc1`, the growth inhibition was 23.5%.
For the compound `COc1ccc2c(c1)nc(N)n2Cc1ccccc1`, the growth inhibition was 21.8%.
Regarding `OCCN(CCO)c1ncnc2c1sc1nc(N3CCOCC3)c3c(c12)CCCC3`, the growth inhibition was 58.3% (active).
In the case of `CN1CCc2c(C#N)c(N3CCCCC3)nc(N3CCOCC3)c2C1`, the growth inhibition is 3.07%.
Regarding `COc1ccc(-c2ncncc2-c2csc(C)n2)c(O)c1`, the growth inhibition is 3.39%.
As to `c1ccc(N2CCN(c3nc(-c4ccccn4)nc4ccccc34)CC2)cc1`, the growth inhibition was 64.6% (active).
For `c1ccc(-n2c(Cc3cccnc3)nc3cnccc32)cc1`, the growth inhibition is -4.36%.
On to `COC(=O)c1[nH]c2cc(OC)ccc2c1NC(=O)CCN1CCCC(C)(C)C1`, for which the growth inhibition was -5.32%.
As for `C=CCNc1nc(-c2cccc(OC)c2O)nc2ccccc12`, the growth inhibition is 24.3%.
Regarding `Cc1cccc(N2C(=O)CC(N3CCN(Cc4ccc(Cl)cc4)CC3)C2=O)c1` (stereo not drawn), the growth inhibition is -1.79%.
